Only some compounds are listed: those with a hit (about 1.1% of all), similar ones and a draw of the others.
E-sel TNF inh – E-selectin induction blockers in HUVEC – imaging, immunofluorescence, high content, primary screen | HUVEC TNFa-induced E-selectin immunofluorescence | inhibition, % at 2 µM | 120,000 compounds, 0.71% hits;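 active = inhibition above the batch mean plus 3 SD, and confirmed as a hit on visual image review, cut at about 43% in these data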;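 note: 0% = TNF-stimulated DMSO wells and 100% = unstimulated control wells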
cytoskel mod – modifiers of F-actin cytoskeleton organization, primary screen, imaging, HUVEC, phalloidin staining, high-content imaging; 91,000 compounds, 0.18% hits; AID 836, 2007; HUVEC TNFa F-actin phalloidin imaging; inhibition, % at 2 µM;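 active = inhibition above the batch mean plus 3 SD and confirmed as a hit by visual image inspection, cut at about 30% in these data, passing the limit was not always enough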
TNFa cytotox – cytotoxicity in TNFa-stimulated HUVEC, primary screen, cytotoxicity control for VCAM1 expression modulator project, imaging, Hoechst nuclei count; HUVEC TNFalpha-stimulated, Hoechst cell count; cell count reduction, % at 2 µM; 93,000 compounds, 0.17% hits; AID 848, 2007;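 active = cell count reduction exceeding the screen mean by over 5 SD, scaled to untreated wells per plate, cut at about 78% in these data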;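 note: cells counted after 24 h of TNF alpha exposure following the 1 h pretreatment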
VCAM1 TNFa inh – inhibitors of TNFa-induced VCAM1 expression, primary screen, imaging, HUVEC, TNFa stimulus, immunofluorescence; 95,000 compounds, 0.48% hits; AID 802, 2007; HUVEC TNFa-induced VCAM-1 immunofluorescence, high-content imaging; inhibition, % at 2 µM;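 active = inhibition above the batch mean plus 3 SD, with images confirmed as a hit by eye, cut at about 37% in these data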;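 note: 0% = TNF-stimulated DMSO wells and 100% = unstimulated control wells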
The depositor's hits bear a star.

How did O=C(Cc1ccc(-c2ccccc2)cc1)NCCN1CCOCC1 do in these assays?
E-sel TNF inh: 95*

How did O=c1c2c(n3nnnc3n1-c1ccccc1)-c1ccccc1CC21CCCC1 do in these assays?
E-sel TNF inh: 100*; cytoskel mod: -17; TNFa cytotox: -28; VCAM1 TNFa inh: -3

Results for CN1C(=O)CSC1=NC12CC3CC(CC(C3)C1)C2 ?
E-sel TNF inh: -14; cytoskel mod: 12; TNFa cytotox: -12; VCAM1 TNFa inh: 26

How did COc1ccc(Cl)cc1-c1nc(SCC(=O)NC2CC2)n[nH]1 do in these assays?
E-sel TNF inh: -41

Results for CC1=CS(=O)(=O)CC1SC(=S)N(C)C1CCS(=O)(=O)C1 (stereo not given) ?
E-sel TNF inh: -28

What do the screens show for `O=C(N/N=C/c1ccncc1)c1ccccc1`?
E-sel TNF inh: -3; cytoskel mod: -18; TNFa cytotox: 56; VCAM1 TNFa inh: 62*

Results for O=C(NC(=O)c1cccc(OC(F)(F)C(F)F)c1)OC1CCS(=O)(=O)C1 (stereo not given) ?
E-sel TNF inh: 54*

What do the screens show for `Cc1[nH]nc2c1C1(C(=O)N(Cc3ccc(Cl)cc3)c3ccccc31)C(C#N)=C(N)O2` (stereo not given)?
E-sel TNF inh: 100*; cytoskel mod: 23; VCAM1 TNFa inh: -30

What do the screens show for `CC(C)CNS(=O)(=O)c1ccc(CCC(=O)NCCC2=CCCCC2)cc1`?
E-sel TNF inh: -12

What do the screens show for `CCN(CC)CCN(Cc1cc2cc(C)ccc2[nH]c1=O)C(=S)Nc1ccccc1`?
E-sel TNF inh: -41

How did CCN=C(NS(=O)(=O)c1ccc(Br)cc1)c1ccc(Cl)cc1 do in these assays?
E-sel TNF inh: -11

What do the screens show for `O=C1N2CCSC2=NC1(Nc1ccccn1)C(F)(F)F` (stereo not given)?
cytoskel mod: 24; TNFa cytotox: -18; VCAM1 TNFa inh: 86*

How did CC1(C)CC(=O)c2cc(OCC(=O)NCCCN3CCN(c4ccc(F)cc4)CC3)ccc2O1 do in these assays?
cytoskel mod: 48*; TNFa cytotox: -25; VCAM1 TNFa inh: -3

How did COC(=O)c1[nH]c2cc(OC)ccc2c1NC(=O)CN1CCC(C(N)=O)(N2CCCCC2)CC1 do in these assays?
E-sel TNF inh: 2; cytoskel mod: 55*; TNFa cytotox: -15; VCAM1 TNFa inh: 50*

Results for CCC(=O)OCC(=O)c1cc(C)n(-c2ccc(Br)cc2)c1C ?
E-sel TNF inh: -80

Results for CC1N(C)c2cc(NC(=O)c3cccs3)c(P(=O)(Nc3ccc([N+](=O)[O-])cc3)N3CCOCC3)cc2C1(C)C (stereo not given) ?
E-sel TNF inh: 6

Results for CCS(=O)(=O)c1ccc2oc(Nc3ccc(C(C)C)cc3)nc2c1 ?
E-sel TNF inh: 64*; TNFa cytotox: -28; VCAM1 TNFa inh: 11

How did O=C(NCc1ccco1)c1cc(-c2ccc(Cl)cc2)on1 do in these assays?
cytoskel mod: -44; TNFa cytotox: 66; VCAM1 TNFa inh: 79*

What do the screens show for `O=C(O)C1CCCCN1S(=O)(=O)c1ccc(Cl)s1` (stereo not given)?
E-sel TNF inh: 7; cytoskel mod: -12; TNFa cytotox: -4; VCAM1 TNFa inh: 4

How did Cc1ccc(-c2cc(C(=O)NCc3ccccn3)no2)cc1 do in these assays?
E-sel TNF inh: 16; cytoskel mod: 77*; TNFa cytotox: -33; VCAM1 TNFa inh: 12

What do the screens show for `CCOC(=O)c1cccc(NC(=O)C2(S(=O)(=O)c3ccc(C)cc3)CC2)c1`?
E-sel TNF inh: -1

Results for COC(=O)c1cc(OC)c(OC)cc1NC(=O)c1oc2ccccc2c1C ?
E-sel TNF inh: -7; cytoskel mod: 32*; TNFa cytotox: -28; VCAM1 TNFa inh: 3

How did Cc1ccc(-n2c(SCC(=O)Nc3nccs3)nc3c(c2=O)SCC3)cc1 do in these assays?
E-sel TNF inh: 97*

Results for CCc1ccc(N2CC(C(=O)NCc3ccco3)CC2=O)cc1 (stereo not given) ?
E-sel TNF inh: -6; cytoskel mod: 17; TNFa cytotox: -16; VCAM1 TNFa inh: -1

How did O=C(Cc1ccc(Cl)cc1Cl)Nc1cccc(S(=O)(=O)Nc2ccccc2F)c1 do in these assays?
E-sel TNF inh: 21

What do the screens show for `CCc1nc2ccccc2n1Cc1ccc(OC)c(OC)c1`?
E-sel TNF inh: 7; cytoskel mod: 29; TNFa cytotox: 12; VCAM1 TNFa inh: 14

Results for COc1ccccc1-c1nc(-c2ccccc2)[nH]c(=O)c1C#N ?
E-sel TNF inh: 1

How did CCOC(=O)c1cnn(-c2nc(CC)nc3sc4c(c23)CCC4)c1N do in these assays?
cytoskel mod: -11; TNFa cytotox: 76; VCAM1 TNFa inh: 92*

How did COc1ccc(/C=N/OC(=O)Nc2ccccc2OC)cc1 do in these assays?
E-sel TNF inh: -10

Results for COc1cccc(N=c2oc3ccc(OC)cc3cc2-c2nc3ccccc3[nH]2)c1 ?
E-sel TNF inh: 14; cytoskel mod: -6; TNFa cytotox: -6; VCAM1 TNFa inh: 25

How did Cc1oc2cc3c(C(=O)N4CCN(c5ccccc5)CC4)c(C)oc3cc2c1C(=O)N1CCN(c2ccccc2)CC1 do in these assays?
E-sel TNF inh: 1; cytoskel mod: 23; TNFa cytotox: -34; VCAM1 TNFa inh: 15

What do the screens show for `Cn1c(=N)n(CC(O)c2cccc3ccccc23)c2ccccc21` (stereo not given)?
cytoskel mod: -14; TNFa cytotox: 83*; VCAM1 TNFa inh: 43

How did Nn1c(CN2CCCCC2)nc2ccccc2c1=O do in these assays?
E-sel TNF inh: 51*; cytoskel mod: -9; TNFa cytotox: 0; VCAM1 TNFa inh: 14

How did O=C(Nc1ccc2ncccc2c1)c1cc(Cl)ccc1Cl do in these assays?
E-sel TNF inh: -17

Results for CCCCNC(=O)CSc1cc(=O)n(C)c2ccccc12 ?
cytoskel mod: 31*; TNFa cytotox: 40; VCAM1 TNFa inh: 0

How did COc1ccc(N2CCN(CCCn3c(=S)[nH]c4ncccc4c3=O)CC2)cc1 do in these assays?
E-sel TNF inh: -2; cytoskel mod: -6; TNFa cytotox: -3; VCAM1 TNFa inh: 4

How did Cn1nc(C(=O)NCC2CCCO2)c2ccccc2c1=O (stereo not given) do in these assays?
E-sel TNF inh: 6; cytoskel mod: 9; TNFa cytotox: 84*; VCAM1 TNFa inh: 95*

Results for O=C(c1cccn2c(=O)c3cc(Br)ccc3nc12)N1CCN(c2ccccn2)CC1 ?
E-sel TNF inh: 19; TNFa cytotox: 16; VCAM1 TNFa inh: -7

Results for O=C(COc1ccc([N+](=O)[O-])cc1Cl)NCCc1ccccc1 ?
E-sel TNF inh: 88*

How did CCN1CCN(C(c2ccc(F)cc2)c2nnnn2Cc2cccs2)CC1 (stereo not given) do in these assays?
E-sel TNF inh: 10

How did COc1ccc(C(=O)NC=C2C(=O)OC(C)(C)OC2=O)cc1 do in these assays?
E-sel TNF inh: 34

What do the screens show for `COc1ccc(OC)c(C(=O)c2coc3ccc(O)cc23)c1`?
E-sel TNF inh: -12; cytoskel mod: 61*; TNFa cytotox: -30; VCAM1 TNFa inh: 8

What do the screens show for `CC(=O)c1c(C)[nH]c(C(=O)N2CCc3ccccc32)c1C`?
cytoskel mod: -8; TNFa cytotox: -17; VCAM1 TNFa inh: 9
